Data from PubChem BioAssay AID743364 (National Center for Advancing Translational Sciences (NCATS), 2014).
Activity calls are given as the source filed them. Calls come from the whole dose curve; as a rule, active = well fitted curve in the direction sought with a large enough effect; inactive = no such curve, though single readings can be large or run the other way.

Assay: qHTS profiling of inhibitors of Plasmodium falciparum (3D7) proliferation (acoustic dispense)
Settings: P. falciparum 3D7 in erythrocytes, SYBR Green, 72 h; series mostly up to 49.8 µM

Row | Compound | outcome
1 | O=C1c2c(O)ccc(O)c2C(=O)c2c(NCCNCCO)ccc(NCCNCCO)c21 | inactive
2 | C[C@H]1[C@@H](OC(=O)CCC(=O)O)O[C@@H]2O[C@@]3(C)CC[C@@H]4[C@H](C)CC[C@@H]1[C@@]24OO3 | inactive
3 | CN(C)c1ccc(C(=C2C=CC(=[N+](C)C)C=C2)c2ccc(N(C)C)cc2)cc1 | inactive
4 | Cn1cc(CNCC2CCN(c3ncc(C(=O)NO)cn3)CC2)c2ccccc21 | inactive
5 | Nc1ccc(-c2ccc3ncc4ccc(=O)n(-c5cccc(C(F)(F)F)c5)c4c3c2)cn1 | inactive
6 | CC(C)C[C@H](NC(=O)[C@H](CCc1ccccc1)NC(=O)CN1CCOCC1)C(=O)N[C@@H](Cc1ccccc1)C(=O)N[C@@H](CC(C)C)C(=O)[C@@]1(C)CO1 | inactive
7 | NC1CCC(Nc2nc(Nc3ccc(C(=O)N4CCCCC4)cc3)c3ncn(-c4cccc(F)c4)c3n2)CC1 (centres undefined) | inactive
8 | CCc1nc(N)nc(N)c1-c1ccc(Cl)cc1 | inactive
9 | CCN(CC)CCNC(=O)c1c(C)[nH]c(C=C2C(=O)Nc3ccc(F)cc32)c1C | inactive
10 | CC(=NNC(=S)N1CCC1)c1ccccn1 | inactive
11 | C[C@@H](Oc1ccc2[nH]nc(C=Cc3cnn(CCO)c3)c2c1)c1c(Cl)cncc1Cl | inactive
12 | CCCCN(CCCC)CC(O)c1cc(Cl)cc2c1-c1ccc(Cl)cc1C2=Cc1ccc(Cl)cc1 (centres undefined) | inactive
13 | CN(C(=O)OC(C)(C)C)[C@@H](Cc1ccc(O[S+](=O)([O-])c2cccc3cnccc23)cc1)C(=O)N1CCN(C(=O)OCc2ccccc2)CC1 | inactive
14 | CN(C)c1ccc2nc3ccc(=[N+](C)C)cc-3sc2c1 | inactive
